This note sets out measurements from PMC11995724, “Antibiotic target discovery by integrated phenotypic and activity-based profiling of electrophilic fragments” (Cell chemical biology, 2025).

Each structure is given as a SMILES string. Screen size: about 3,200 compounds; about 110 (3.4%) showed an effect of 50% or more. The full list was thinned out, with strong results kept by preference.

The assay deals with T1, V. cholerae SAD30.
T1 construct: SAD30
The arrangement: species or system S. aureus MSSA476 (TSB) or V. cholerae SAD30 (LB); 384-well bacterial growth screen at 25 uM, OD600 relative to DMSO control. Conditions: relative growth, OD600, LB; 25 µM; inhibitor.
With `N#Cc1ccccc1NC(=O)CCl` [5-P04, 2-chloro-N-(2-cyanophenyl)acetamide], the “% of control remaining” value worked out at 116.339%.

For `CC(Cl)C(=O)N(C)C[C@@H]1C[C@H](F)CN1c1ccnc(N(C)C)n1` (stereo partly drawn) [7-K16, 2-chloro-N-{[(2S,4S)-1-[2-(dimethylamino)pyrimidin-4-yl]-4-fluoropyrrolidin-2-yl]methyl}-N-methylpropanamide], the “% of control remaining” value is reported as 71.1052%.

As to `CC(Cl)C(=O)Nc1ccc(SC(F)F)cc1` (stereo not drawn) [4-L09, 2-chloro-N-{4-[(difluoromethyl)sulfanyl]phenyl}propanamide], the “% of control remaining” value worked out at 88.1604%.

With `O=C1C=CC(=O)N1CCc1ccccc1F` [10-G03, 1-[2-(2-fluorophenyl)ethyl]-2,5-dihydro-1H-pyrrole-2,5-dione], the “% of control remaining” value is listed as 22.2872%.

Take `CC(Cl)C(=O)N1CCN(CCOc2ccc3c(c2)CCC3)CC1` (stereo not drawn) [6-H17, 2-chloro-1-{4-[2-(2,3-dihydro-1H-inden-5-yloxy)ethyl]piperazin-1-yl}propan-1-one]: the “% of control remaining” value was 64.6128%.

As to `COc1cccc([C@H]2C[C@H](N(C)C(=O)C(C)Cl)C2)c1` (stereo partly drawn) [6-B17, 2-chloro-N-methyl-N-[(1r,3r)-3-(3-methoxyphenyl)cyclobutyl]propanamide], the “% of control remaining” value came out at 89.6388%.

Turning to `COc1ccc(Cl)cc1N1C(=O)C=CC1=O` [10-K10, 1-(5-chloro-2-methoxyphenyl)-2,5-dihydro-1H-pyrrole-2,5-dione], the “% of control remaining” value amounted to 24.1574%.

Consider `NC(=O)Nc1ccc(C(=O)CCl)cc1` [10-J07, [4-(2-chloroacetyl)phenyl]urea], for which the “% of control remaining” value was found to be 65.4588%.

Take `Cc1ccc(-n2c(C)cc(C(=O)CCl)c2C)cc1F` [10-C06, 2-chloro-1-[1-(3-fluoro-4-methylphenyl)-2,5-dimethyl-1H-pyrrol-3-yl]ethan-1-one]: the “% of control remaining” value was 94.9153%.

On to `CSc1ccccc1NC(=O)C(C)Cl` (stereo not drawn) [4-M12, 2-chloro-N-[2-(methylsulfanyl)phenyl]propanamide], for which the “% of control remaining” value came to 94.8889%.

Consider `Cc1cc(F)c(C(=O)CCl)cc1F` [10-L19, 2-chloro-1-(2,5-difluoro-4-methylphenyl)ethan-1-one], for which the “% of control remaining” value came to 32.7294%.

As for `CCCn1c(C)cc(C=C(C#N)C(=O)Nc2ccc3c(c2)OCO3)c1C` [9-G07, N-(1,3-dioxaindan-5-yl)-2-cyano-3-(2,5-dimethyl-1-propyl-1H-pyrrol-3-yl)prop-2-enamide], the “% of control remaining” value came out at 88.5792%.

In the case of `Cc1oc(C(=O)O)cc1C(=O)CCl` [10-M21, 4-(2-chloroacetyl)-5-methylfuran-2-carboxylic acid], the “% of control remaining” value amounted to 100.37%.

With `CS(=O)(=O)NCCc1ccc(C(=O)CCl)cc1` [10-D06, N-{2-[4-(2-chloroacetyl)phenyl]ethyl}methanesulfonamide], the “% of control remaining” value was 99.5909%.

`Cc1cc(C(=O)CCl)c(C)n1CCc1ccccc1` [10-B18, 2-chloro-1-[2,5-dimethyl-1-(2-phenylethyl)-1H-pyrrol-3-yl]ethan-1-one]: the “% of control remaining” value amounted to 95.3828%.

On to `O=CN1CCc2cc(C(=O)CCl)ccc21` [10-K20, 5-(2-chloroacetyl)-2,3-dihydro-1H-indole-1-carbaldehyde], for which the “% of control remaining” value amounted to 27.1186%.

As to `Cc1cccc2[nH]cc(C(=O)CCl)c12` [10-H09, 2-chloro-1-(4-methyl-1H-indol-3-yl)ethan-1-one], the “% of control remaining” value came out at 100.526%.

Take `O=C1C=CC(=O)N1c1ccccc1Sc1ccccc1` [10-K12, 1-[2-(phenylsulfanyl)phenyl]-2,5-dihydro-1H-pyrrole-2,5-dione]: the “% of control remaining” value is listed as 28.0538%.

As to `CC(Cl)C(=O)Nc1sccc1C(N)=O` (stereo not drawn) [5-C21, 2-(2-chloropropanamido)thiophene-3-carboxamide], the “% of control remaining” value is 107.429%.

As to `N#CC(=Cc1ccc([N+](=O)[O-])o1)C(=O)NCc1ccco1` [8-I17, 2-cyano-N-[(furan-2-yl)methyl]-3-(5-nitrofuran-2-yl)prop-2-enamide], the “% of control remaining” value is recorded as -0.06798%.

For `CCc1cccc2c(C(=O)CCl)c[nH]c12` [10-C12, 2-chloro-1-(7-ethyl-1H-indol-3-yl)ethan-1-one], the “% of control remaining” value is listed as 24.3133%.

As for `CC(C)N(Cc1ccc(N(C)C)cc1)C(=O)CCl` [5-E06, 2-chloro-N-{[4-(dimethylamino)phenyl]methyl}-N-(propan-2-yl)acetamide], the “% of control remaining” value was determined as 100.2%.

As to `Cc1cc(C(=O)CCl)c(C)n1-c1cccc(Cl)c1` [10-N18, 2-chloro-1-[1-(3-chlorophenyl)-2,5-dimethyl-1H-pyrrol-3-yl]ethan-1-one], the “% of control remaining” value is 92.4216%.

`Cc1cc(C(=O)CCl)c(C)n1-c1cccc([N+](=O)[O-])c1` [10-B16, 2-chloro-1-[2,5-dimethyl-1-(3-nitrophenyl)-1H-pyrrol-3-yl]ethan-1-one]: the “% of control remaining” value was determined as 67.329%.

Take `C=CC(=O)N1CCC(C(=O)Nc2ccc3c(c2)CCN3C(N)=O)CC1` [3-E16, 5-[1-(prop-2-enoyl)piperidine-4-amido]-2,3-dihydro-1H-indole-1-carboxamide]: the “% of control remaining” value is reported as 90.5017%.

`O=C(NC1CC1)C1(C(=O)N2CCSSCC2)CCC1` [10-B21, N-cyclopropyl-1-(1,2,5-dithiazepane-5-carbonyl)cyclobutane-1-carboxamide]: the “% of control remaining” value amounted to 104.89%.

Regarding `O=C(CCl)Cc1ccc(Cl)c(Cl)c1` [10-E15, 1-chloro-3-(3,4-dichlorophenyl)propan-2-one], the “% of control remaining” value is reported as 25.5601%.

Regarding `CC(=O)N1CCc2cc(C(=O)C(C)Cl)ccc21` (stereo not drawn) [10-L22, 1-(1-acetyl-2,3-dihydro-1H-indol-5-yl)-2-chloropropan-1-one], the “% of control remaining” value was determined as 100.214%.

For the molecule `Cc1ccc(Sc2ccc(NC(=O)CCl)cc2)cc1C` [4-G03, 2-chloro-N-{4-[(3,4-dimethylphenyl)sulfanyl]phenyl}acetamide], the “% of control remaining” value was 107.311%.

Regarding `Cc1ccc(C)c(N2C(=O)C=CC2=O)c1` [10-F13, 1-(2,5-dimethylphenyl)-2,5-dihydro-1H-pyrrole-2,5-dione], the “% of control remaining” value was 31.3267%.
